Screening results from PubChem BioAssay.
In the library only some 3% were active in any assay of this set; here they are far more common.
SENP8 block-1 – blocks the human protease SENP8; Q96LD8; purified SENP8, Z-RLRGG-aminoluciferin cleavage, luminescence; inhibition, % at 10 µM; 330,000 tested, 1.2% active; in the data active = inhibition above about 50%
Target sequence (Q96LD8 whole entry, looked up): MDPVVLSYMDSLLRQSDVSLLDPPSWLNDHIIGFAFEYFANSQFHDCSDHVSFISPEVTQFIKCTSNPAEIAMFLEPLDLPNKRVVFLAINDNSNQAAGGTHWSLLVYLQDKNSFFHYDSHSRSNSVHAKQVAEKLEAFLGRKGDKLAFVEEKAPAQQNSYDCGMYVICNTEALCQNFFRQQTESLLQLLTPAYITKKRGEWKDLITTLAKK
SENP6 block – inhibitors of human SENP6 protease; Q9GZR1; Recombinant SENP6 catalytic domain, aminoluciferin luminescence; inhibition, % at 10 µM; 330,000 tested, 1.8% active; AID 2599;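 active = inhibition above about 50% at the single tested dose, limit read from the data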;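 note: plate controls were DMSO wells with enzyme for no effect and DMSO wells lacking enzyme for full effect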
SENP7 block – blocks the human protease SENP7; Q9BQF6; recombinant SENP7, Z-RLRGG-aminoluciferin luminescence, 40 min; inhibition, % at 5 µM; 330,000 tested, 1.5% active;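 active = inhibition above about 50% at the single test dose, limit read from the data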;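 note: plate controls were DMSO with enzyme for no effect and no enzyme buffer wells for full effect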
Target sequence (Q9BQF6 706-1050 limits assumed): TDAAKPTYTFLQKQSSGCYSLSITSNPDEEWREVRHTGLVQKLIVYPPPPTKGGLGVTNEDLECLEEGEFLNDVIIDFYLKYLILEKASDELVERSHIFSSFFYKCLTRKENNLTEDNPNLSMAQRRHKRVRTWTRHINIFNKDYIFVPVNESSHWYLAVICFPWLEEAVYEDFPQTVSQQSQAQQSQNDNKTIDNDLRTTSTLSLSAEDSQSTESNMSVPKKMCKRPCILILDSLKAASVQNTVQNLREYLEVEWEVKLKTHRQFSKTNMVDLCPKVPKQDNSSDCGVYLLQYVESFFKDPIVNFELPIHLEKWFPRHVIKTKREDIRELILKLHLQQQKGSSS
SENP8 block-2 – inhibitors of human SENP8 protease. recombinant SENP8, Nedd8 substrate fluorescence. inhibition, % at 20 µM. 360,000 tested, 0.64% active. AID 602440; in the data active = inhibition mostly above about 40%, no sharp cut-off; inactive = mostly below about 27%
PPC-1+TRAIL kill – kills PPC-1 cancer cells in the presence of TRAIL. PPC-1 cells + TRAIL, ATPLite viability luminescence. cell killing (% activity), % at 4 µM or 5 µM. 220,000 tested, 0.41% active. AID 1443;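 active = cell killing above 50% in the first pass at 4 µM, then a duplicate retest at 5 µM averaging 50% or more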;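 note: plate controls were cells with TRAIL plus DMSO for no effect and medium-only wells lacking cells for full effect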
TRAIL sens C8 – caspase-8 TRAIL sensitization. NB7+C8 cells + TRAIL, ATPlite viability luminescence. inhibition (viability loss, TRAIL sensitization), % at 10 µM. 360,000 tested, 1% active. AID 624354;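 active = compounds causing at least 50% loss of cell viability in the single-dose screen, relative to plate controls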
SENP8 confirm – confirmation of human SENP8 protease inhibitors. shares compounds with SENP7 block. Recombinant SENP8, Z-RLRGG-aminoluciferin luminescence, 60 min. inhibition, % at 12.5 µM. 6,200 tested, 40% active. AID 488912;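 active = mean inhibition across replicates above about 50%, limit read from the data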
SENP6 confirm – confirmation of human SENP6 protease inhibitors. shares compounds with SENP7 block. recombinant SENP6, Z-RLRGG-aminoluciferin luminescence. inhibition, % at 12.5 µM. 6,200 tested, 58% active. AID 488915
SENP7 conf – confirmation of human SENP7 protease inhibitors; shares compounds with SENP7 block; recombinant SENP7, Z-RLRGG-aminoluciferin luminescence, 40 min; inhibition, % at 12.5 µM; 6,200 tested, 69% active; AID 488917
Casp3 select – inhibits human caspase-3 in SENP selectivity test; shares compounds with SENP7 block; purified caspase-3, Z-DEVD-aminoluciferin luminescence, 60 min; inhibition, % at 12.5 µM; 6,200 tested, 60% active; AID 488918;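 active = mean inhibition above about 50%, limit read from the data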;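 note: plate controls were enzyme with DMSO for no effect and wells without caspase-3 for full effect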
Luc interf – interferes with luciferase luminescence in SENP counter-screen; shares compounds with SENP7 block; Pre-incubated SENP8/Z-RLRGG-aminoluciferin, luciferase luminescence interference; inhibition, % at 12.5 µM; 6,200 tested, 39% active; AID 488919;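 active = mean inhibition above about 50% when retested at one dose, limit read from the data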;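 note: plate controls were DMSO wells with completed reaction for no effect and substrate without enzyme for full effect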
Active calls of the source: *; i = inactive; . = no result shown.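 Rule for the calls, unless noted: active = mean inhibition above about 50% in the one-dose retest (limit read from the data); inactive = the rest.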

SMILES	SENP8 block-1	SENP6 block	SENP7 block	SENP8 block-2	PPC-1+TRAIL kill	TRAIL sens C8	SENP8 confirm	SENP6 confirm	SENP7 conf	Casp3 select	Luc interf
CC(C)c1ccc(N=Cc2c(O)c3ccccc3oc2=O)cc1	63.0*	85.1*	90.7*	-146.0	.	3.1	57.6*	60.2*	77.0*	42.3	31.0
COc1ccccc1C(=O)N=c1sc2c(C)ccc(OC)c2n1C	44.0	57.9*	48.1	-453.6	26.7	-3.6	19.3	18.1	25.5	53.0*	13.8
Fc1cccc(-c2cc3nc(-c4ccccc4)cc(N4CCC5(CC4)OCCO5)n3n2)c1	0.8	-4.8	2.3	-459.9	-28.5	6.6	.	.	.	.	.
CSc1nsc(/C=C/Nc2ccc(O)cc2C)c1C#N	-2.8	15.6	-5.0	-320.8	5.5	-3.8	.	.	.	.	.
O=C(N/N=C/c1cccc(Oc2ccccc2)c1)c1cccc(O)c1	37.2	60.0*	37.6	4.8	.	26.5	47.8	42.7	61.6*	27.8	22.3
CCN1CCN(C(=O)CSc2cc(=O)n(C)c3ccccc23)CC1	-1.2	-14.6	89.8*	-12.9	2.9	-0.9	8.2	4.9	4.1	0.2	1.4
O=C(Nc1nnc(-c2ccco2)o1)c1ccc2ccccc2c1	47.1	70.6*	18.0	10.2	7.2	2.9	24.7	18.1	14.1	35.6	9.2
O=C(O)c1ccc(COc2ccc3c4c(c(=O)oc3c2)CCC4)o1	91.0*	81.9*	93.0*	-192.7	-26.3	3.2	94.5*	94.9*	99.6*	65.0*	93.8*
Cc1c(NC(=O)c2cc3ccccc3o2)cccc1-n1cnnn1	.	.	.	3.4	.	3.2	.	.	.	.	.
Cc1cccc(/C=N\NC(=O)c2ccc(Cl)cc2)c1O	11.8	36.9	73.5*	1.7	33.8	55.0*	7.4	19.4	29.2	59.6*	5.4
CCN(CC)Cc1c(O)ccc2cc(-c3nc4ccccc4n3C)c(=O)oc12	-2.5	-27.1	-8.0	-295.4	.	-1.2	.	.	.	.	.
Clc1ccc(OCc2cn3ccccc3n2)c2ncccc12	-0.8	-7.8	0.5	-60.3	-3.3	6.1	.	.	.	.	.
Cc1cc(NC(=O)c2ccccc2)ncc1NC(=O)c1cccs1	71.7*	64.0*	-17.3	-4.0	16.1	-4.5	76.0*	73.8*	93.1*	90.3*	79.8*
C=CCNC(=S)Nc1cccc2ccccc12	-1.2	-9.0	-1.0	-49.0	8.8	-2.8	.	.	.	.	.
Cc1ccc2nc(C)c(CN3CCN(c4ccc([N+](=O)[O-])cc4Cl)CC3)n2c1	4.6	-17.6	2.9	10.5	.	25.4	.	.	.	.	.
COc1ccc(C(=O)Nc2ccc3c(c2)C(=O)NC3=O)cc1	-5.4	-3.1	-5.6	-384.9	.	4.4	.	.	.	.	.
Fc1ccccc1Nc1nc2ccccc2o1	93.7*	98.9*	96.6*	19.8	.	25.7	96.6*	98.5*	101.9*	97.2*	96.2*
Cc1ccc(C(=O)N[C@@H](C)CN2C3=NC[C@H](C)N3C[C@H]2Cc2ccc(O)cc2)cc1Br	12.5	-9.0	-12.1	.	27.8	.	.	.	.	.	.
O=C(Nc1nc(=O)[nH]s1)c1ccccc1	-2.4	-10.8	1.9	12.4	10.1	-3.3	.	.	.	.	.
CCOC(=O)c1c(C)[nH]c(C)c1S(=O)(=O)N1CCN(c2cccc(C)c2)C(C)C1 (stereo not given)	-13.5	-10.1	-14.8	6.7	.	-13.4	.	.	.	.	.
CC(/C=N/Nc1nnc2c(n1)[nH]c1ccccc12)=C\c1ccco1	-2.6	6.5	82.8*	10.9	12.3	3.1	3.4	-1.4	-3.3	-1.2	-1.7
CCc1cccc(NC(=S)Nc2cccc3ccccc23)c1	42.7	77.6*	26.7	-392.1	.	-0.8	12.0	8.1	0.9	-2.1	-3.0
N#Cc1c(C(F)(F)F)cc(-c2cccc(Cl)c2)[nH]c1=O	78.4*	73.6*	3.6	-268.4	0.7	0.2	90.9*	91.1*	95.5*	74.5*	88.7*
COc1cc(C(=O)Nc2ccc3ccccc3c2)cc(OC)c1OC	-9.5	-7.0	1.5	.	.	.	.	.	.	.	.
O=C(O)c1ccc(/C=N\Nc2ccccn2)cc1	88.8*	91.7*	94.9*	-2.7	.	1.3	94.6*	96.0*	101.8*	98.2*	88.9*
SMILES	SENP8 block-1	SENP6 block	SENP7 block	SENP8 block-2	PPC-1+TRAIL kill	TRAIL sens C8	SENP8 confirm	SENP6 confirm	SENP7 conf	Casp3 select	Luc interf
COc1cccc(C(=O)Nc2cccc(SC)c2)c1	55.5*	78.9*	75.3*	12.2	19.0	7.6	72.5*	72.1*	90.3*	64.9*	70.3*
CCc1sc(C(=O)Nc2nc(C)cs2)cc1C	68.0*	84.9*	65.3*	-43.8	.	29.6	70.3*	69.1*	92.1*	68.7*	69.3*
COc1ncnc(-c2ccccc2)c1-c1ccccc1	-2.4	-32.6	-4.4	13.9	.	19.4	.	.	.	.	.
Fc1cccc2sc(N3CCCCC3)nc12	24.5	59.4*	38.5	0.7	10.7	8.8	-19.3	16.5	71.2*	45.4	5.1
O=C(N/N=C/C(Br)=C/c1ccccc1)C(O)c1ccccc1 (stereo not given)	-6.5	-23.0	-8.4	21.0	13.1	8.6	.	.	.	.	.
O=C(OCc1nc2ccccc2s1)c1cnccn1	-0.8	-19.5	5.6	-5.1	21.2	-0.6	.	.	.	.	.
Cc1cc(C(=O)Nc2ccc(Br)cc2)cs1	5.3	40.9	59.8*	6.5	.	25.8	1.7	21.7	28.2	41.5	3.2
O=C(CCCN1C(=O)/C(=C/c2ccccc2Cl)SC1=S)N1CCCC1	84.0*	73.8*	68.3*	22.3	.	11.4	84.6*	84.0*	87.7*	61.3*	28.2
Cc1ccc(-c2nnc(-c3ccc4c(c3)OCO4)o2)cc1	28.6	47.1	83.0*	-384.6	55.3*	48.6	9.4	15.9	17.0	45.8	5.0
CC(=O)c1cccc(-c2ccc3c(=O)[nH]c(Nc4ccccc4)cc3c2)c1	96.6*	99.4*	95.0*	6.3	.	-8.6	95.0*	97.4*	94.9*	97.4*	16.4
Cc1ccc(NC(=O)[C@H](C)NC(=O)C2CCN(C(=O)[C@@H](N)CC(C)C)CC2)cc1	-4.1	13.0	-0.5	13.4	.	-5.9	.	.	.	.	.
O=C(NCC(c1ccco1)N1CCc2ccccc2C1)C(=O)Nc1cc(F)ccc1F (stereo not given)	-1.1	-10.6	0.6	18.7	.	-10.0	.	.	.	.	.
COc1ccc(/C=N/OCC(=O)Nc2ccc3c(c2)OCO3)c(OC)c1	-2.0	8.2	-6.2	8.5	36.0	-2.0	.	.	.	.	.
